The labels stand for the following.
B1: chrX:133301433:133301604:-|3pUTR|ENSG00000076716|msi1|total|mutant (ssRNA)
RNA: GGGAGUUCUACAGUCCGACGAUCUUGUUUUUCUUGGGGGAUGGGGUGGGGUGGGAGCCGGCCGAGCUGAGAAUACUACAUCUCCGUGGUGACCUUCCGCCACGUGGGUGAAGUGGCAAAGGCCAUGGCCAUAUCUGUUGUCCCCAACAGAGGAUUGAGCAUCA
B2: chr21:44851366:44851434:-|CDS_3pUTR|ENSG00000183255|msi1_unk|total|mutant (ssRNA)
RNA: GGGAGUUCUACAGUCCGACGAUCAGGACAGUCCUCUCGUCUUGCAGACUGGUGACCUUCUAUUCCCUGUUCAUCUCUGUUUCCCGAUUCCGUCACUUGAAAUAAGAAAUCUUUGGGGUUUGGGCUUUUUUAUACUCUUCUCAGCAACAGAGGAUUGAGCAUCA
B3: ENSG00000142192:stop:overlap|stop_codon|ENSG00000142192|stop_codon|NA|stop_codon (ssRNA)
RNA: GGGAGUUCUACAGUCCGACGAUCAGAUGCAGCAGAACGGCUACGAAAAUCCAACCUACAAGUUCUUUGAGCAGAUGCAGAACUAGACCCCCGCCACAGCAGCCUCUGAAGUUGGACAGCAAAACCAUUGCUUCACUACCCAUCCAACAGAGGAUUGAGCAUCA
B4: chr1:13115521:13116400:-|CDS|ENSG00000275774|control|control|control (ssRNA)
RNA: GGGAGUUCUACAGUCCGACGAUCGAACAGAGCAAACAAGAGGUAGAGGUGAAAAAUGCUAAGUCAGAAGAGGAGCAGAGCAGUAGCUCCAUGAAGAAAGAUGAGACUCAUGUAAAGAUGGAGUCUGAGGGGGGUGCAGAAGACCAACAGAGGAUUGAGCAUCA
B5: ENSG00000070961:be:win_5251|3pUTR|ENSG00000070961|bound_else_gene|NA|bound_elsewhere_windowed (ssRNA)
RNA: GGGAGUUCUACAGUCCGACGAUCUGGAUUCUUUAGCUCUCUUUUUCUUUCCUUCAUCUACCUUCUUCUCUUUUUUGCCUCUGUCUUUACCCUUUAGAAACUGGCAUGUGUUAGGGCCCAGAUUUCACCAGAUACACAAUCCUCCAACAGAGGAUUGAGCAUCA
B6: ENSG00000198589:be:win_6101|CDS|ENSG00000198589|bound_else_gene|NA|bound_elsewhere_windowed (ssRNA)
RNA: GGGAGUUCUACAGUCCGACGAUCUAGGAAAUCAGAACUCAGAAAACGAGAUCCUCCUGGAAGGCGAUGAUGAUACUCUGUCAUCCGUGGAUGAGAAAGAUUUAGAGAAUCUUGCCGGUCCUGUUAGCCUGAGCACACCAGCUCCAACAGAGGAUUGAGCAUCA

From PMC12136788 come the findings set out here.

Whole data set: some 5,800 sequences, median “enrichment r” near 0.68, cut for the highest 2% near 11. Only a selection was taken, and the highest values are over-represented in it overall.

The assay addresses T1, UNK ZnF1-6 (called full-length) (human, UniProt Q9C0B0 30-357).
T1 sequence: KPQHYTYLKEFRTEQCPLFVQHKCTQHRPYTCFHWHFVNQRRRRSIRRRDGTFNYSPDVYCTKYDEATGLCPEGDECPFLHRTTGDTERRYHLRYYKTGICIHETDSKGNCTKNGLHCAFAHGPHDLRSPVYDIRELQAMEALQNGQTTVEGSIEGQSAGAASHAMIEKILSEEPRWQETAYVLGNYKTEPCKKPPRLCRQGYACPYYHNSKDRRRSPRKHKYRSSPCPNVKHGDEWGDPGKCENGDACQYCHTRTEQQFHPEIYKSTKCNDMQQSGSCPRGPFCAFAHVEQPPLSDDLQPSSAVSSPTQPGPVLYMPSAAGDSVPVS
Kind of assay: nsRBNS (natural sequence RNA bind-n-seq); RBNS binding buffer (assumed for nsRBNS): 25 mM Tris pH 7.5, 150 mM KCl, 3 mM MgCl2, 0.01% Triton X-100, 500 ug/ml BSA, 20 U/ml SUPERase-In, 4 C; UNK is unkempt and MSI1 is Musashi-1; names of the RNAs are library labels; protein concentration not given here; high values mean tight binding.
B1 yielded a binding signal of 1.2 enrichment R.

The molecule B2 displayed a binding signal of 0.43 enrichment R. The value for B3 was 0.618 enrichment R. Take B4: the binding signal worked out at 0.882 enrichment R.

Molecule B5 came in with a binding signal of 1.45 enrichment R. The value for B6 was 0.619 enrichment R.
